# Most compounds without a hit are left out; they make up all but 19% or so of the library.
# Cycloheximide cs: Cycloheximide Counterscreen for Small Molecule Inhibitors of Shiga Toxin | cell reporter, cycloheximide protein synthesis inhibition counterscreen | max response, % | actives 12% (n = 300,000); in the data active = max response mostly above about 13%, no sharp cut-off; inactive = mostly below about 14%; note: read at 38.3 µM for the half of the compounds with a filed dose; 0% is about no effect
# Lassa entry inh: qHTS for Inhibitors of binding or entry into cells for Lassa Virus. Lassa virus pseudotype entry inhibition, cell reporter. Potency, µM (titrated, usually from 37.9 µM), inactives show top-dose activity change, negative = inhibition, usual class: inhibitors. actives 1.2% (n = 300,000); calls by dose curve; tested in HEK293 cells; note: potency is the fitted concentration of half-maximal effect; % is set by controls: 0 for no effect and ±100 for the full control effect; nearly all actives have a fitted effect of over 50% in size
# Pf growth 48h: Primary qHTS for delayed death inhibitors of the malarial parasite plastid, 48 hour incubation | Potency, µM (highest dose often 28.7 µM), for the others: top-dose activity change, negative = inhibition, hits mostly inhibitors | AID 504832, 2011 | P. falciparum luciferase growth in erythrocytes, 48 h | actives 5.9% (n = 310,000); note: potency is the fitted concentration of half-maximal effect; % is set by controls: 0 for no effect and ±100 for the full control effect
#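 First compound was added to culture medium, then infected red cells at 0.1% parasitemia and 2% hematocrit (final). After incubation at 37 C under 5% CO2, luciferase detection reagent was dispensed and light output recorded.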
# Marburg entry inh: qHTS for inhibitors of binding or entry into cells for Marburg Virus; Marburg virus pseudotyped entry inhibition, cell reporter; Potency, µM (doses to about 37.8 µM), without a hit: at the highest dose activity change, negative = inhibition, usual class: inhibitors; actives 1.8% (n = 300,000); AID 540276, 2011; calls by dose curve; tested in HEK293 cells; note: potency is the fitted concentration of half-maximal effect; % is set by controls: 0 for no effect and ±100 for the full control effect
# Shiga inhibitor: A qHTS for Small Molecule Inhibitors of Shiga Toxin; Vero cells, Shiga toxin protein synthesis inhibition reporter; inhibition, % at 38.7 µM; actives 9.2% (n = 290,000); AID 2315, 2010; in the data active = inhibition mostly above about 28%, no sharp cut-off; inactive = mostly below about 43%; note: 0% is about no effect
# Pf growth 96h: Primary qHTS for delayed death inhibitors of the malarial parasite plastid, 96 hour incubation | P. falciparum luciferase reporter growth, 96 h | Potency, µM (series often up to 28.7 µM), inactives show top-dose activity change, negative = inhibition, usual class: inhibitors | actives 6.9% (n = 320,000); note: potency is the fitted concentration of half-maximal effect; % is set by controls: 0 for no effect and ±100 for the full control effect
#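 Plates of compound plus infected erythrocytes (2% hematocrit, 0.05% parasitemia final) incubate 96 hours, 37 C, 5% CO2. Detection reagent added; reduced luminescence from the parasites' luciferase reporter flags inhibition.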
# Numbers without * were called inactive; ? = inconclusive; · = no result shown; [ ] = dose if it differs, or a comment. Unless noted, calls come from the whole dose curve; as a rule, active = well fitted inhibition curve with a large enough effect; inconclusive = small, poorly fitted or top-dose-only effect, or another doubt; inactive = no such curve, though single readings can be large or run the other way.
SMILES,Cycloheximide cs,Lassa entry inh,Pf growth 48h,Marburg entry inh,Shiga inhibitor,Pf growth 96h
CCCOC(=O)c1ccc(-[n+]2c(-c3ccccc3)cc(-c3ccccc3)cc2-c2ccccc2)cc1,·,·,2.3µM*,·,·,1.3µM*
CCN1CCN(C(=O)c2cn(CC)c3ccc(S(=O)(=O)N(C)C)cc3c2=O)CC1,-2,·,5%,·,-6,?
S=C(NCCCc1ccccc1)NCc1ccccc1,26*,-27%[46.1 µM],-24%,?,25*,-13%
O=C(Nc1cccnc1)c1cn(-c2ccccc2)nc1-c1cccs1,4,-14%,0.59µM*,-16%,6,13%
Cc1cc(C)nc(SCC(=O)c2ccc(O)c(O)c2)n1,11,·,?,·,11,3%
O=C(NCCC(=O)N1CCCCC1)c1ccc(Br)cc1,56*,24%[46.1 µM],76%,?,88*,75%
CCN(CC)C(=O)Cn1cc(S(=O)(=O)CC(=O)Nc2ccc(F)cc2)c2ccccc21,·,-5%,·,?,·,·
O=C1C(C=NCCCN2CCOCC2)=C(O)c2ccccc21,27*,4%,18%,-8%,59*,?
COc1ccc(C(=O)Nc2ccccc2C(=O)N/N=C/c2ccco2)cc1,41*,?,82%,?,55*,31%
C/C(=N\NC(=O)c1cc(-c2ccncc2)nc2ccccc12)c1ccc(N2CCOCC2)cc1,-7,·,-12%,·,-13,?
CCc1ccccc1NC(=O)CSc1nnc(-c2ccc(OC)cc2)s1,·,2%[46.1 µM],·,·,·,·
CCn1ncc(Br)c1C(=O)Nc1cc(C(=O)OC)ccc1C(=O)OC,15*,4%,35%,7%,37*,?
Cc1nn(C)cc1S(=O)(=O)Nc1ncccn1,1,25%[46.1 µM],12%,2%[46.1 µM],-18,?
Cc1ccc(/C=N/NC(=O)c2cc(-c3ccncc3)nc3ccccc23)o1,-1,-8%[46.1 µM],5%,?,-15,-12%
CN1C[C@@H]2C[C@@H](c3cccn3-c3ccccn3)N3CCC[C@@]23C1=O,-1,13%[46.1 µM],32%,-1%[46.1 µM],-4,-11%
C=CCSc1nnc(NC(=O)c2ccc(N3CCCC3=O)cc2)s1,·,·,63%,·,·,27%
COc1cc(NC(=O)c2cccs2)c(OC)cc1NC(=O)c1cccs1,·,-10%,·,?,·,·
CCc1ccc(C(=O)N2CCCC2)s1,13,5%,25%,3%,17,?
N#Cc1ccccc1Cn1cc(/C=N/Nc2ccc([N+](=O)[O-])cn2)c2ccccc21,-1,-26%,?,?,5,5.2µM*
Cc1ccc(N/N=C(\C#N)C(=N)N2CCCCCC2)cc1,37*,?,403%,?,94*,?
Cc1cc(NC(=O)CSc2nc(CCC3CCCC3)nc3ccccc23)no1,1,10%,?,5%,-8,-1%
Cc1cc(C=C2C(=O)N(C)C(=O)N(C)C2=O)c(C)n1-c1ccccc1,25*,13%,15%,5%,53*,?
COc1cccc(NC(=O)c2oc3ccccc3c2NC(=O)C(C)(C)C)c1,13,?,?,?,57,-2%
CC(/C=C/c1ccccc1)=N\NC(=O)Cn1cncn1,6,9%[46.1 µM],8%,1%[46.1 µM],15,-1%
CNc1oc(-c2ccc(Cl)cc2)nc1C#N,37*,29%,123%,?,178*,1%
SMILES,Cycloheximide cs,Lassa entry inh,Pf growth 48h,Marburg entry inh,Shiga inhibitor,Pf growth 96h
CC(=O)c1cccc(NC(=O)c2sc(-n3nc(C)c(Cc4ccc5c(c4)OCO5)c3C)nc2C)c1,·,-18%[46.1 µM],·,?,·,·
CCCCCOC(=O)C1=C(C)N(C)C(=O)NC1c1cc(Br)c(O)c(OC)c1 (stereo unspecified),-2,-1%,?,-30%,-25,3%[5.75 µM]
N#C/C(=C\c1cccnc1)c1ccccn1,11*,·,4%,·,25,?
O=C(Nc1ccc(S(=O)(=O)N2CCCCC2)cc1)c1ccc(CN2CCOCC2)cc1,-2,?,?,8.2µM*,-5,-23%
O=C(Nc1nc(-c2ccccc2)cs1)c1ccc2c(=O)n3c(nc2c1)CCCCC3,0,·,2%,-8%,-4,?
C=CCNC(=S)Nc1ccc(Cl)c(S(=O)(=O)N2CCOCC2)c1,5,·,8%,·,-13,-1%
Cc1ccc(C(=O)N2CCN(c3ccc(NC(=O)c4cccs4)cc3)CC2)cc1,15,-8%,10µM*,-16%,23,?
Cc1ccsc1C(=O)Nc1ccc(O)c(-c2nc3ccccc3s2)c1,18*,13%,41%[5.75 µM],16%,45,63%[5.75 µM]
Cc1cc(O)c(C(=O)/C=C/c2ccc(Cl)cc2)c(=O)o1,32*,23%,?,22%,50*,?
CC(C)(C)c1cc(CCC(=O)NCc2ccccn2)cc(C(C)(C)C)c1O,2,2%,?,-4%,35,12µM*
CCOC(=O)N1CCC(NC(=O)c2ccc3c(c2)sc2nc(-c4ccc(OC)cc4)cn23)CC1,20*,·,6%,·,57*,32%
COc1cccc(/C=C2\SC(=S)N(CCCC(=O)Nc3ccc(C(=O)O)cc3)C2=O)c1,17,0%[46.1 µM],?,-1%[46.1 µM],11,8.3µM*
CCOC(=O)COc1ccc2nsnc2c1,0,9%,29%,20%[46.1 µM],-23,10%
Cc1ccccc1CSc1ncc(C#N)c(N)n1,10,8%,3%,5%,63,166%
OCCn1c(-c2ccc(F)cc2)csc1=Nc1ccccc1,22*,-2%,1%,-23%,71*,3%
O=C(CCN1Cc2ccccc2C1)c1ccc2c(c1)OCCO2,19*,?,?,-17%,37,·
Cc1ccc(S(=O)(=O)Nc2ccc3c(c2)C(=O)NC3=O)cc1[N+](=O)[O-],-1,18%,11%,6%,18,-24%
Cc1ccc(S(=O)(=O)NNC(=O)c2cc(C)c(C)cc2N)cc1,·,-1%[46.1 µM],·,-5%,·,·
COc1cc(C(=O)O[C@H]2C/C(C)=C/CC[C@]3(C)O[C@@H]3C(O)C2C(C)C)cc(OC)c1OC (stereo partly specified),-4,?,?,?,-2,4.1µM*
COc1ccc(C2CC(C(F)(F)F)n3nc(C(=O)N(C)Cc4cn(C)nc4C)c(Cl)c3N2)cc1 (stereo unspecified),2,-2%,15µM*,-13%,-2,0%
O=C(O)/C=C/c1ccc2noc(-c3ccccc3)c2c1,7,·,-1%,·,23,-2%

# Screens from PubChem BioAssay.
